Among the test systems are SR leukemia; OVCAR-8 ovarian; OVCAR-5 ovarian; OVCAR-4 ovarian; SK-OV-3 ovarian; IGROV1 ovarian; OVCAR-3 ovarian; HS 578T breast; NCI/ADR-RES ovarian; T-47D breast; MDA-MB-435 melanoma; SW-620 colon; MCF7 breast; HCT-116 colon; HCC-2998 colon; KM12 colon; BT-549 breast.
Common to all, as to experiment: NCI-60 one-dose screen, 48 h (100 = growth as untreated, 0 = no growth, -100 = all killed)
Common to all, as to details: 10 µM unless noted

This is part of a sample that, as a whole, favours compounds with a hit. Of some 83,000 tested, about 20% had one in any assay.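 Cells were grown in 96-well plates and exposed to the test compound at a single concentration for 48 hours; results are reported as percent growth, with values below 10 considered active.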 A number with no mark means an inactive call. Activity calls are given as the source filed them.

Turning to `COc1cc(C2C3=C(COC3=O)Nc3c2ccc2c3CCCC2)cc2c1OCO2` (stereo unspecified), the growth is 7.47% (active) in the experiment on SR leukemia; 15.9% in the experiment with OVCAR-8 ovarian; 42.8% in the experiment with OVCAR-5 ovarian; 38% with OVCAR-4 ovarian; -8.93% (active) in the experiment on SK-OV-3 ovarian; 44.7% in the experiment with IGROV1 ovarian. For the same molecule, the growth is -53.1% (active) in the experiment on OVCAR-3 ovarian; 81.8% with HS 578T breast; 3.82% (active) with NCI/ADR-RES ovarian; 73.5% in the experiment with T-47D breast; -16.9% (active) in the experiment on MDA-MB-435 melanoma; 23.1% with SW-620 colon. Besides, the growth in the experiment with MCF7 breast was 16.3%; in the experiment on HCT-116 colon, 0.327% (active); in the experiment on HCC-2998 colon, 5.11% (active); in the experiment on KM12 colon, -34.8% (active).
For the molecule `c1ccc(CCn2nnc3c(Nc4ccc(N5CCOCC5)cc4)ncnc32)cc1`, the growth was 36% with SR leukemia; 86.2% in the experiment on OVCAR-8 ovarian; 88.1% in the experiment with OVCAR-5 ovarian; 89.3% in the experiment on OVCAR-4 ovarian; 93.1% in the experiment with SK-OV-3 ovarian; 95.3% in the experiment with IGROV1 ovarian. The growth in the experiment on OVCAR-3 ovarian is 85.9%; with HS 578T breast, 97.3%; in the experiment with NCI/ADR-RES ovarian, 78.8%; in the experiment on MDA-MB-435 melanoma, 23.8%; with SW-620 colon, 62.8%; in the experiment with MCF7 breast, 89.1%. Besides, the results for the growth in the experiment on HCT-116 colon, with HCC-2998 colon and in the experiment on KM12 colon were 54%, 105% and 53.2%, respectively.
With `O=c1cc(C2NCCc3c2[nH]c2ccccc32)c2c(ccc3ccccc32)o1` (stereo unspecified), the growth with SR leukemia was 51.3%; in the experiment with OVCAR-8 ovarian, 60.1%; in the experiment on OVCAR-5 ovarian it was 78.3%; in the experiment on OVCAR-4 ovarian, 62.3%; in the experiment with SK-OV-3 ovarian it was 5.15% (active); in the experiment with IGROV1 ovarian, 33.4%. Further, the growth with OVCAR-3 ovarian was 95.1%; with HS 578T breast, 55.9%; with NCI/ADR-RES ovarian, 78.7%; in the experiment on T-47D breast it was 59.1%; with BT-549 breast it was 82%; with MDA-MB-435 melanoma it was 81.7%. Also, the growth was 59.6% in the experiment with SW-620 colon; 81.8% in the experiment on MCF7 breast; 42% in the experiment with HCT-116 colon; 78.1% in the experiment on HCC-2998 colon; 63.5% in the experiment with KM12 colon.
As for `CCn1c(=O)c2c(=O)c3c4c(oc3oc2c2ccccc21)C(=O)c1ccccc1C4=O`, the growth with SR leukemia is 80.8%; with OVCAR-8 ovarian, 10.2%; in the experiment on OVCAR-5 ovarian, 118%; in the experiment with OVCAR-4 ovarian, -99.5% (active); in the experiment with SK-OV-3 ovarian, 102%; with IGROV1 ovarian, 68.3%. For the same molecule, the growth in the experiment on OVCAR-3 ovarian is -16.3% (active); with HS 578T breast it was 93.7%; in the experiment on NCI/ADR-RES ovarian, 45.8%; in the experiment on T-47D breast, -9.96% (active); in the experiment on BT-549 breast, 85.1%; in the experiment on MDA-MB-435 melanoma it was 95.9%. Also, the growth with SW-620 colon was 73.5%; with MCF7 breast, 61.9%; in the experiment with HCT-116 colon, 34.6%; with HCC-2998 colon it was 101%; with KM12 colon, 86.6%.
`COc1cc(OC)c(C(=O)/C=C/c2cccc(C#N)c2)c(OC)c1`: the growth is 3.17% (active) with SR leukemia; 7.46% (active) with OVCAR-8 ovarian; 40.1% with OVCAR-5 ovarian; 18.1% in the experiment on OVCAR-4 ovarian; 0.849% (active) in the experiment with SK-OV-3 ovarian; 9.48% (active) in the experiment on IGROV1 ovarian. The growth with OVCAR-3 ovarian is 9.13% (active); in the experiment on HS 578T breast it was 17.6%; with NCI/ADR-RES ovarian, 14.8%; in the experiment on T-47D breast, 4.14% (active); in the experiment with BT-549 breast it was -3.25% (active); in the experiment on MDA-MB-435 melanoma, 7.3% (active). The growth with SW-620 colon is 6.58% (active); in the experiment with HCT-116 colon it was 2.91% (active); in the experiment on HCC-2998 colon, 14.4%; with KM12 colon, 6.41% (active).
With `Cc1cccc2cc(/C=C/C(=O)/C=C/c3ccc(Cl)cc3)c(=O)[nH]c12`, the growth in the experiment on SR leukemia is 0.572% (active); in the experiment on OVCAR-8 ovarian, 21.8%; with OVCAR-5 ovarian it was 84.8%; in the experiment on OVCAR-4 ovarian it was 58%; in the experiment on SK-OV-3 ovarian, 91.5%; with OVCAR-3 ovarian, 13.9%. The growth in the experiment on HS 578T breast was 50.9%; with NCI/ADR-RES ovarian, 94.8%; in the experiment with T-47D breast, 41.6%; in the experiment on BT-549 breast, 7.28% (active); with MDA-MB-435 melanoma, -32.7% (active); with SW-620 colon, 8.48% (active). Moreover, the growth is 9.87% (active) in the experiment with MCF7 breast, -52.7% (active) in the experiment on HCT-116 colon, -4.78% (active) in the experiment on HCC-2998 colon and 8.42% (active) with KM12 colon.
Consider `Cc1cc(Nc2nc(C(=O)Nc3ccccc3)nc3ccccc23)n[nH]1`, for which the growth in the experiment with SR leukemia was 33%; with OVCAR-8 ovarian it was 75.6%; in the experiment with OVCAR-5 ovarian, 82.2%; in the experiment with OVCAR-4 ovarian, 44.6%; with SK-OV-3 ovarian it was 39.3%; in the experiment with IGROV1 ovarian, 39.6%. Besides, the growth in the experiment on OVCAR-3 ovarian was 78.1%; in the experiment on HS 578T breast, 73.2%; in the experiment on NCI/ADR-RES ovarian, 44.2%; in the experiment with T-47D breast, 47%; in the experiment with BT-549 breast it was 50.6%; in the experiment with MDA-MB-435 melanoma, 64.9%. In addition, the growth is 77.5% in the experiment on SW-620 colon, 45.6% with HCT-116 colon, 84.3% in the experiment with HCC-2998 colon and 28% in the experiment on KM12 colon.
On to `c1cncc(CNc2ccccc2-c2nnc(Nc3ccc4c(c3)OCCO4)o2)c1`, for which the growth with SR leukemia was 14.1%; with OVCAR-8 ovarian, 27.1%; in the experiment with OVCAR-5 ovarian it was 43.9%; in the experiment on OVCAR-4 ovarian, 44%; in the experiment with SK-OV-3 ovarian it was -4.48% (active); with IGROV1 ovarian, 40.9%. Further, the growth with OVCAR-3 ovarian was -50.3% (active); with HS 578T breast, 77.9%; with NCI/ADR-RES ovarian, 6.09% (active); with T-47D breast it was 73.6%; in the experiment with BT-549 breast it was 16.6%; with MDA-MB-435 melanoma it was -20.3% (active). The growth is 23.2% in the experiment with SW-620 colon; 20.9% in the experiment on MCF7 breast; 9.5% (active) with HCT-116 colon; 9.58% (active) in the experiment with HCC-2998 colon; 3.03% (active) in the experiment with KM12 colon.
With `CCOC(=O)[C@H](CSSc1ncnc2cc[nH]c12)NC(=O)[C@@H](C)c1ccc2cc(OC)ccc2c1`, the growth in the experiment with SR leukemia is 18.9%; in the experiment on OVCAR-8 ovarian, 20.7%; in the experiment with OVCAR-5 ovarian, 27.3%; with SK-OV-3 ovarian, 8.34% (active); in the experiment on IGROV1 ovarian, 41.3%; in the experiment with OVCAR-3 ovarian, 25.4%. Besides, the growth was 59% in the experiment on HS 578T breast; 18.6% in the experiment on NCI/ADR-RES ovarian; 23.3% in the experiment with T-47D breast; 46.3% in the experiment with BT-549 breast; 24.4% with MDA-MB-435 melanoma; 19.3% with SW-620 colon. The growth in the experiment on MCF7 breast is 8.81% (active); in the experiment on HCT-116 colon it was 11.1%; with HCC-2998 colon it was 25.4%; in the experiment on KM12 colon it was 23.5%.

The record behind these values is PubChem BioAssay (NCI).
